# This is a sample that favours compounds with a hit; in the whole collection about 18% have one here.
# TDP1 cell noCPT – qHTS for Inhibitors of human tyrosyl-DNA phosphodiesterase 1 (TDP1): qHTS in cells in absence of CPT; DT40 Tdp1-/- hTDP1 cells, no CPT, ATP luminescence, 48 h; Potency, µM (titrated, usually from 46.2 µM), for inactives: at the highest dose activity change, negative = growth inhibition, actives largely listed as inhibitors; 420,000 compounds, 15% hits; further: potency means the concentration at half of the fitted maximal effect; on the % scale 0 is the no-effect control and ±100 the full control effect; nearly all actives have a fitted effect of over 55% in size
#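 Growth of hTDP1-complemented DT40 Tdp1-knockout cells is measured by ATP luminescence after at least 48 hr compound exposure at 37 °C, with DMSO substituting for the 20 nM CPT used in the parallel screen.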
# DT40 TDP1 CPT – growth inhibition of DT40 Tdp1-/-;hTDP1 cells with camptothecin (screen for TDP1 inhibitors) | chicken DT40 Tdp1-/-;hTDP1 cells + 20 nM CPT, ATP luminescence, 48 h | Potency, µM (top dose mostly 46.2 µM), for inactives: at the highest dose activity change, negative = growth inhibition, most hits filed as inhibitors | 420,000 compounds, 12% hits; further: potency means the concentration at half of the fitted maximal effect; on the % scale 0 is the no-effect control and ±100 the full control effect; nearly all actives have a fitted effect of over 55% in size
#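 Cell growth measured by CellTiter-Glo luminescence after a minimum 48 h, 37 C compound exposure with 20 nM CPT in Tdp1-knockout DT40 cells stably expressing hTDP1, seeded 400/well; qHTS titration format.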
# IL1B secr inh – blocks inflammasome-driven IL-1 beta release. THP-1 LPS/ATP IL-1B secretion, AlphaLISA, 16 h; active compounds read low. activity change, % at 57.5 µM. 360,000 compounds, 4.7% hits; in the data active means activity change below about -50%; inconclusive means mostly about -30% to -49%; further: on the % scale 0 is the no-effect control and ±100 the full control effect
#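 THP-1 cells pretreated 1 hr with compounds (up to 57.5 uM final), then stimulated with LPS (250 ng/mL final) plus ATP (1.25 mM final); secreted IL-1B measured by AlphaLISA after 16 hr, decreased signal indicating inhibition.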
# HepG2 viability – counter-screen for TGF-b inhibitors: cytotoxicity in HepG2 cells; HepG2 CAGA-GFP viability, ATP luminescence, 18 h; 410,000 compounds, 0.76% hits; Potency, µM (titrated, usually from 46.1 µM), for inactives: at the top dose activity change, negative = cytotoxicity, actives largely listed as cytotoxic; further: potency means the concentration at half of the fitted maximal effect
#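 HepG2 CAGA-GFP cells (1000/well, DMEM with 1% FBS) received compound, then TGF-beta at 500 pg/mL final, and were incubated 18 hours at 37 degrees C. Viability was read by CellTiter-Glo luminescence. Media-only wells were set as complete cell-killing and DMSO as no toxicity.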
# TGFb inhibitor – TGF-b pathway inhibition; HepG2 CAGA-GFP TGF-b/SMAD3 reporter, GFP fluorescence, 18 h; TGF-beta stimulated, 500 pg/mL final; Potency, µM (doses to about 46.1 µM), inactives show at the highest dose activity, negative = inhibition, usual class: inhibitors; 410,000 compounds, 1.2% hits; AID 588855; further: potency means the concentration at half of the fitted maximal effect; on the % scale 0 is the no-effect control and ±100 the full control effect; nearly all actives have a fitted effect of over 65% in size
#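 GFP signal (ex488/em500-530) from TGF-beta-stimulated HEPG2 CAGA-GFP cells, 500 pg/mL final, 18 h at 37 degrees C in DMEM plus 1% FBS, normalized to unstimulated and DMSO-stimulated controls.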
# TDP1 block – inhibitors of human tyrosyl-DNA phosphodiesterase TDP1; Q9NUW8; recombinant TDP1, AlphaScreen DNA substrate cleavage; Potency, µM (highest dose often 130 µM), inactives show top-dose activity change, negative = inhibition, usual class: inhibitors; 350,000 compounds, 0.28% hits; AID 485290; further: potency means the concentration at half of the fitted maximal effect; on the % scale 0 is the no-effect control and ±100 the full control effect; nearly all actives have a fitted effect of over 40% in size
# Target sequence (Q9NUW8 whole entry, looked up): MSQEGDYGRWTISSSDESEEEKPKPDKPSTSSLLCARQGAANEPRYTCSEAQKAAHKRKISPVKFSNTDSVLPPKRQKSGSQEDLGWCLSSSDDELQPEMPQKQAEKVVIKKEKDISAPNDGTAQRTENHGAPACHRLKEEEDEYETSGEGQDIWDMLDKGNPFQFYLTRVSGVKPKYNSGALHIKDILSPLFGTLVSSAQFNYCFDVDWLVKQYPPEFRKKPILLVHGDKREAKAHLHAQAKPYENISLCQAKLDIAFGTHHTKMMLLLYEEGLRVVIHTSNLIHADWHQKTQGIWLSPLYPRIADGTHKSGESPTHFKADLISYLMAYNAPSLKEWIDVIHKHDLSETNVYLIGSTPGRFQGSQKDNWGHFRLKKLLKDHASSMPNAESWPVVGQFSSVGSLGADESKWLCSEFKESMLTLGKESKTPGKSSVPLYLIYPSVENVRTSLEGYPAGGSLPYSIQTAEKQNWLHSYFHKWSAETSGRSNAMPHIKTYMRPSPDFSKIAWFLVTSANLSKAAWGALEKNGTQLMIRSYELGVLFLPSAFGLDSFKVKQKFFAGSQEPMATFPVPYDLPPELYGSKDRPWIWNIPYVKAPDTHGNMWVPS
#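 E. coli-derived human Tdp1, 1 nM final. Cpd preinc 15 min RT; substrate 15 nM final, 5 min RT; AS bead mix 10 ug/ml final, 10 min RT. Signal loss = tyrosine-FITC cleavage. No-enzyme wells = max signal.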
# * hit, by the source's call; u = inconclusive; x = no result shown; [ ] = another dose, or the depositor's remark. Unless noted, the call rests on the fitted dose curve; in most records, active means well fitted curve in the direction sought with a large enough effect; inconclusive means small, poorly fitted or top-dose-only effect, or another doubt; inactive means no such curve, though single readings can be large; an effect the other way counts as inactive or inconclusive.
SMILES,TDP1 cell noCPT,DT40 TDP1 CPT,IL1B secr inh,HepG2 viability,TGFb inhibitor,TDP1 block
COc1ccc(-c2nc3ccc(NC(C)=O)cc3c(=O)n2Cc2cccc(Cl)c2)cc1COc1ccc(NC(C)=O)cc1,13µM*,11µM*,x,x,x,-9%
Cn1cnnc1SCC(=O)Nc1ccc2nc(SCc3cccc4ccccc34)sc2c1,u,23µM*,-16,11%,1%,5%
CN1CCC2(CC1)CCN(C(=O)c1cc(C(F)(F)F)cc(C(F)(F)F)c1)CC2,1%,1%,x,x,x,x
Cc1cc(C)cc(C(=O)N(NC(=O)Nc2ccc(Cl)cc2)C(C)(C)C)c1,u,15µM*,-30,-29%,0%,-2%
Cc1ccc(CSC2=NS(=O)(=O)c3ccccc32)cc1,11µM*,8.9µM*,x,-29%,u,-2%
CCOC(=O)c1oc2ccccc2c1NC(=O)CCl,7.3µM*,10µM*,u,-104%,u,0%
CN(CC(=O)Nc1ccc(OC(F)(F)F)cc1)S(=O)(=O)c1cnc[nH]1,-15%,-9%,34,-1%,-2%,-1%
O=C(CCNc1ccc(Cl)cc1)c1cccs1,15µM*,26µM*,u,-14%,-17%,1%
COc1ccccc1CCNC(=O)Cn1ccc2cc(S(=O)(=O)N3CCCCCC3)ccc21,u,u,x,-11%,-18%,0%
NS(=O)(=O)c1ccc(NC(=S)N2CCN(c3ccc(Cl)c(Cl)c3)CC2)cc1,6.5µM*,6.5µM*,3,-40%,u,4%
N#Cc1c(-c2ccccc2)c(-c2ccccc2)n(Cc2ccco2)c1NC(=O)c1cccs1,u,11µM*,-4,-13%,-3%,3%
O=S(=O)(c1ccccc1)N1CCN(S(=O)(=O)c2ccccc2)CC1,-1%,17%,x,-10%,-1%,1%
COc1cccc(C(=O)Nc2ccc(NC(=O)c3ccc(C(C)(C)C)cc3)cc2)c1,10µM*,16µM*,x,-12%,-1%,3%[2.28 µM]
CCCCS(=O)Cc1ccccc1 (stereo not drawn),3%,6%,-4,-25%,9%,2%
O=C(c1ccco1)N1CC2(CC(c3ccc(Cl)cc3)=NO2)CN1Cc1ccc(Br)cc1 (stereo not drawn),u,21µM*,-17,-22%,1%,x
CN[C@@H]1[C@@H](O)[C@@H](O[C@@H]2[C@@H](O)[C@H](OC3OC(CN)=CCC3N)[C@@H](N)C[C@H]2N)OC[C@]1(C)O (stereo partly drawn),-10%[21.1 µM],-12%[21.1 µM],x,x,x,x
COc1ccc(CNS(=O)(=O)c2ccc3c(c2)CCN3C(=O)C2CCC2)cc1,u,u,15,-4%,-1%,0%
Cn1c(=O)n(C)c2cc(N3CCOCC3)c(NS(=O)(=O)c3ccc(Cl)cc3)cc21,13µM*,u,x,-16%,13%,8%
COCC1CCCN(Cc2ccc3c(c2)CN(C(=O)c2cccnc2OC)CCO3)C1 (stereo not drawn),-1%,11%[9.04 µM],x,x,x,x
C=C1CCN([C@H](C(=O)NCc2ccccc2)C(C)C)S(=O)(=O)c2ccccc21,-1%,u,7,-8%,42%,x
Cc1ccccc1CS(=O)(=O)CCC(=O)NCCN1CCN(c2cccc(Cl)c2)CC1,15µM*,23µM*,u,-9%,u,4%
Cc1onc(-c2ccccc2)c1C(=O)NC(=S)Nc1sc2c(c1C#N)CCC(C)C2 (stereo not drawn),u,u,31,-2%,3%,0%
CC(C)C(=O)OC1=CN(Cc2ccccc2)S(=O)(=O)c2ccccc21,-23%,u,x,-14%,u,-3%
Cc1noc2ncnc(SCc3ccc(C(F)(F)F)cc3)c12,16µM*,u,u,-20%,10%,-4%
Cc1nn(C)c(C)c1CCC(=O)N1CCCC(N2CCN(c3ccc(F)cc3)CC2)C1 (stereo not drawn),5%,-18%,0,5%,3%,6%
SMILES,TDP1 cell noCPT,DT40 TDP1 CPT,IL1B secr inh,HepG2 viability,TGFb inhibitor,TDP1 block
Cc1noc(C)c1-c1ccc(C(=O)NCCc2ccccc2)c2occc12,u,u,4,-14%,5%,x
CC(=O)N1C(=O)C2(C(C#N)=C(N)Oc3c2c(C)nn3-c2ccccc2)c2ccccc21 (stereo not drawn),u,23µM*,31,-23%,u,9%
CCc1ccc(OCC(=O)NC(=S)Nc2ccc(S(=O)(=O)NC3CCCCC3)cc2)cc1,u,u,-12,-4%,14%,2%
CC(C)(C)c1ccc(OCC(O)CN2CCN(C(=O)c3ccccc3)CC2)cc1 (stereo not drawn),21µM*,16µM*,-6,-37%,-19%,6%
CCOC(=O)N1CCC(Nc2c(NCCCN(CC)c3cccc(C)c3)c(=O)c2=O)CC1,u,u,-2,-9%,-4%,5%
Cc1ccc(-c2nc3c4ccccc4ccn3c2Cc2ccsc2)cc1,u,16µM*,0,-16%,-22%,x
COC(=O)C(Cc1ccc(OC(=O)c2ccccc2C)cc1)N1Cc2ccccc2C1=O (stereo not drawn),18µM*,u,0,3%,2%,3%
Cc1ccc2oc(C(=O)Nc3c(C(=O)c4ccc(C)c(F)c4)oc4ccccc34)cc(=O)c2c1,-6%,1%,x,25%,-10%,0%
CCOC(=O)c1sc2nc(C)c([N+](=O)[O-])c(COC)c2c1N,-25%,-14%,42,0%,-2%,x
CC(C)C(c1nnnn1Cc1ccccc1)N(Cc1ccco1)Cc1cccs1 (stereo not drawn),21µM*,u,-10,14%,-33%,6%
Cc1ccc(C)c(N2CCN(C(=O)c3cc4c(=O)oc5ccccc5c4s3)CC2)c1,-4%,-13%,x,-9%,-9%,-3%
Cc1ccc(OCC(=O)Nc2ccc3c(c2)nc(CCNC(=O)c2ccco2)n3C)cc1,u,u,x,-3%,-24%,5%
CCC1Oc2ccc(C)cc2N(CC(=O)NCc2cccc(OC)c2)C1=O (stereo not drawn),10µM*,u,-8,-1%,-2%,6%
CCOC1=NN(c2ccccc2)C(=O)/C1=C\N(C)C,-4%,0%,-12,-7%,-7%,9%

# Assay outcomes: PubChem, National Center for Advancing Translational Sciences (NCATS)
